Assay results taken from PubChem BioAssay AID2665 (Vanderbilt High Throughput Screening Facility, 2010).
Activity calls are given as the source filed them. The rule behind the calls is not given here.

The compounds below were run against Muscarinic acetylcholine receptor M1 (Rattus norvegicus) (UniProt P08482) (assay: potentiation of ACh response at hM5 and rM1 – CHO cells, calcium, ACh EC10, single 30 µM, SAR follow-up (AID 2665;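 note: 100% = response to a maximal acetylcholine concentration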)). Conditions: rat M1 potentiation, CHO calcium; at 30 µM; stronger effect = higher value.
`O=C1C(=O)N(Cc2ccccc2Cl)c2c(Cl)ccc(Cl)c21` was tested, and the % ACh max response was 13.1%. `O=C1C(=O)N(Cc2ccc(F)cc2F)c2c(Cl)ccc(Cl)c21` was tested, and the % ACh max response was 17.2%. `O=C1C(=O)N(Cc2ccc(F)cc2F)c2c(F)cccc21` showed a % ACh max response of 64.4%. `O=C1C(=O)N(Cc2c(F)cccc2F)c2ccccc21` gave a % ACh max response of 36.6%. `O=C1C(=O)N(Cc2ccccc2C(F)(F)F)c2ccccc21` showed a % ACh max response of 37.9%. With `COc1ccc(-c2ccc(CN3C(=O)C(=O)c4ccccc43)cc2)cc1` the % ACh max response was 20.1%. In the case of `COc1ccc(CN2C(=O)C(=O)c3c(Cl)ccc(Cl)c32)cc1`, the % ACh max response is reported as 18.6%. `COc1ccc(CN2C(=O)C(=O)c3cc(C)ccc32)cc1` gave a % ACh max response of 14.1%. `O=C1C(=O)N(Cc2ccc(C(F)(F)F)cc2)c2ccc(Cl)cc21` was tested, and the % ACh max response was 44.1%. `O=C1C(=O)N(Cc2ccccc2F)c2c(F)cccc21` was tested, and the % ACh max response was 42.7%. For `O=C1C(=O)N(Cc2ccc(F)cc2F)c2c(Cl)cccc21`, the % ACh max response was 64.6%. Compound `O=C1C(=O)N(Cc2ccc(F)cc2F)c2ccccc21` has a % ACh max response of 44.8%. Work on `Cc1ccc2c(c1)C(=O)C(=O)N2Cc1ccc(Br)cc1` yielded a % ACh max response of 19%. With `O=C1C(=O)N(Cc2ccc(Br)cc2F)c2ccccc21` the % ACh max response was 49.2%. In the case of `O=C1C(=O)N(Cc2ccccc2C(F)(F)F)c2ccc(F)cc21`, the % ACh max response is reported as 47.8%. With `COc1ccc(CN2C(=O)C(=O)c3ccccc32)cc1` the % ACh max response was 43.6%. `O=C1C(=O)N(Cc2ccc(OC(F)(F)F)cc2)c2ccc(F)cc21` showed a % ACh max response of 59.8%. For `O=C1C(=O)N(Cc2ccc(-c3ccc(F)nc3)cc2)c2ccccc21`, the % ACh max response was 41%. With `O=C1C(=O)N(Cc2ccc(Br)cc2F)c2ccc(Cl)cc21` the % ACh max response was 29.9%. `Cc1ccc2c(c1)C(=O)C(=O)N2Cc1ccc(OC(F)(F)F)cc1` gave a % ACh max response of 13.8%. `Cc1ccc2c(c1)C(=O)C(=O)N2Cc1ccccc1Cl` showed a % ACh max response of 16.8%. `CCCOc1ccc(-c2ccc(CN3C(=O)C(=O)c4ccccc43)cc2)cc1` was tested, and the % ACh max response was 24.2%. `O=C1C(=O)N(Cc2ccccc2Cl)c2ccc(F)cc21` was tested, and the % ACh max response was 41.4%. `COc1ccc(CN2C(=O)C(=O)c3cccc(Cl)c32)cc1` showed a % ACh max response of 49.4%. `O=C1C(=O)N(Cc2ccc(OC(F)(F)F)cc2)c2c(Cl)cccc21` gave a % ACh max response of 43.6%. In the case of `Cc1cccc2c1N(Cc1ccc(F)cc1F)C(=O)C2=O`, the % ACh max response is reported as 32.6%. `O=C1C(=O)N(Cc2ccc(Br)cc2)c2c(Cl)cccc21` gave a % ACh max response of 29.9%. In the case of `O=C1C(=O)N(Cc2ccc(Br)cc2F)c2ccc(OC(F)(F)F)cc21`, the % ACh max response is reported as 11.6%. `Cc1cccc2c1N(Cc1c(F)cccc1F)C(=O)C2=O` showed a % ACh max response of 17.3%. `COc1ccc(CN2C(=O)C(=O)c3cccc(F)c32)cc1` was tested, and the % ACh max response was 54.6%. `Cc1ccccc1CN1C(=O)C(=O)c2c(Cl)ccc(Cl)c21` showed a % ACh max response of 13.7%. `Cc1ccccc1CN1C(=O)C(=O)c2cc(F)ccc21` gave a % ACh max response of 37.7%. `O=C1C(=O)N(Cc2c(F)cccc2F)c2c(F)cccc21` was tested, and the % ACh max response was 33.1%. `O=C1C(=O)N(Cc2ccc(OC(F)(F)F)cc2)c2ccccc21` gave a % ACh max response of 54.7%. Compound `O=C1C(=O)N(Cc2ccccc2F)c2ccccc21` has a % ACh max response of 38.9%. With `O=C1C(=O)N(Cc2ccccc2F)c2c(Cl)ccc(Cl)c21` the % ACh max response was 12.4%. For `O=C1C(=O)N(Cc2ccccc2C(F)(F)F)c2c(Cl)ccc(Cl)c21`, the % ACh max response was 21.1%.

What follows are compounds tested against Muscarinic acetylcholine receptor M5 (Homo sapiens) (UniProt P08912) in the same assay as above. Conditions: CHO hM5 calcium flux, ACh EC10 potentiation; at 30 µM; stronger effect = higher value.
Sequence of Muscarinic acetylcholine receptor M5 (Homo sapiens) (P08912 whole entry, looked up): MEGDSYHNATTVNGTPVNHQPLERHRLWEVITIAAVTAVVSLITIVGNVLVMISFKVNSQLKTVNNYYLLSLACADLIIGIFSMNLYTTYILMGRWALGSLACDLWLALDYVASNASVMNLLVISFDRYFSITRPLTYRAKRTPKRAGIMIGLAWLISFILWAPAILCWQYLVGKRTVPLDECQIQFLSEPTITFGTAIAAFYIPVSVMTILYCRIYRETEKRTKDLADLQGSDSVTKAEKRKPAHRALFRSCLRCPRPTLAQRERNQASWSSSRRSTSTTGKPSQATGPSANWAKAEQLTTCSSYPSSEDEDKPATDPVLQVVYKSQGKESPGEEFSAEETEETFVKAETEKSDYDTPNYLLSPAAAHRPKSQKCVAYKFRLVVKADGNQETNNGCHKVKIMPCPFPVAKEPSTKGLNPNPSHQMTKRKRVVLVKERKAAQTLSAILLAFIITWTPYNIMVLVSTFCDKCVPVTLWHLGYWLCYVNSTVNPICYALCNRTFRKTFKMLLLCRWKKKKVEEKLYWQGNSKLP
For `O=C1C(=O)N(Cc2ccccc2Cl)c2c(Cl)ccc(Cl)c21`, the % ACh max response was 18.9% (inactive). For `O=C1C(=O)N(Cc2ccc(F)cc2F)c2c(Cl)ccc(Cl)c21`, the % ACh max response was 19.1% (inactive). `O=C1C(=O)N(Cc2ccc(F)cc2F)c2c(F)cccc21` was tested, and the % ACh max response was 68.9% (active). For `O=C1C(=O)N(Cc2c(F)cccc2F)c2ccccc21`, the % ACh max response was 17.4% (inactive). In the case of `O=C1C(=O)N(Cc2ccccc2C(F)(F)F)c2ccccc21`, the % ACh max response is reported as 40.2% (active). For `COc1ccc(-c2ccc(CN3C(=O)C(=O)c4ccccc43)cc2)cc1`, the % ACh max response was 30.8% (inactive). With `COc1ccc(CN2C(=O)C(=O)c3c(Cl)ccc(Cl)c32)cc1` the % ACh max response was 11.7% (inactive). With `COc1ccc(CN2C(=O)C(=O)c3cc(C)ccc32)cc1` the % ACh max response was 21.2% (inactive). `O=C1C(=O)N(Cc2ccc(C(F)(F)F)cc2)c2ccc(Cl)cc21` was tested, and the % ACh max response was 67.4% (active). In the case of `O=C1C(=O)N(Cc2ccccc2F)c2c(F)cccc21`, the % ACh max response is reported as 42.4% (active). `O=C1C(=O)N(Cc2ccc(F)cc2F)c2c(Cl)cccc21` was tested, and the % ACh max response was 61.6% (active). For `O=C1C(=O)N(Cc2ccc(F)cc2F)c2ccccc21`, the % ACh max response was 40.4% (active). In the case of `Cc1ccc2c(c1)C(=O)C(=O)N2Cc1ccc(Br)cc1`, the % ACh max response is reported as 24.1% (inactive). In the case of `O=C1C(=O)N(Cc2ccc(Br)cc2F)c2ccccc21`, the % ACh max response is reported as 48.5% (active). For `O=C1C(=O)N(Cc2ccccc2C(F)(F)F)c2ccc(F)cc21`, the % ACh max response was 36.1% (active). `COc1ccc(CN2C(=O)C(=O)c3ccccc32)cc1` was tested, and the % ACh max response was 29.2% (active). With `O=C1C(=O)N(Cc2ccc(OC(F)(F)F)cc2)c2ccc(F)cc21` the % ACh max response was 58.4% (active). With `O=C1C(=O)N(Cc2ccc(-c3ccc(F)nc3)cc2)c2ccccc21` the % ACh max response was 46% (active). For `O=C1C(=O)N(Cc2ccc(Br)cc2F)c2ccc(Cl)cc21`, the % ACh max response was 30.4% (inactive). In the case of `Cc1ccc2c(c1)C(=O)C(=O)N2Cc1ccc(OC(F)(F)F)cc1`, the % ACh max response is reported as 18.9% (inactive). For `Cc1ccc2c(c1)C(=O)C(=O)N2Cc1ccccc1Cl`, the % ACh max response was 24.3% (inactive). In the case of `CCCOc1ccc(-c2ccc(CN3C(=O)C(=O)c4ccccc43)cc2)cc1`, the % ACh max response is reported as 48.6% (active). With `O=C1C(=O)N(Cc2ccccc2Cl)c2ccc(F)cc21` the % ACh max response was 39.9% (active). In the case of `COc1ccc(CN2C(=O)C(=O)c3cccc(Cl)c32)cc1`, the % ACh max response is reported as 30.3% (active). In the case of `O=C1C(=O)N(Cc2ccc(OC(F)(F)F)cc2)c2c(Cl)cccc21`, the % ACh max response is reported as 72.3% (active). In the case of `Cc1cccc2c1N(Cc1ccc(F)cc1F)C(=O)C2=O`, the % ACh max response is reported as 33.8% (inactive). `O=C1C(=O)N(Cc2ccc(Br)cc2)c2c(Cl)cccc21` was tested, and the % ACh max response was 44.3% (active). For `O=C1C(=O)N(Cc2ccc(Br)cc2F)c2ccc(OC(F)(F)F)cc21`, the % ACh max response was 36.4% (inactive). In the case of `Cc1cccc2c1N(Cc1c(F)cccc1F)C(=O)C2=O`, the % ACh max response is reported as 14.4% (inactive). For `COc1ccc(CN2C(=O)C(=O)c3cccc(F)c32)cc1`, the % ACh max response was 44.4% (active). In the case of `Cc1ccccc1CN1C(=O)C(=O)c2c(Cl)ccc(Cl)c21`, the % ACh max response is reported as 16.4% (inactive). `Cc1ccccc1CN1C(=O)C(=O)c2cc(F)ccc21` was tested, and the % ACh max response was 40.8% (active). In the case of `O=C1C(=O)N(Cc2c(F)cccc2F)c2c(F)cccc21`, the % ACh max response is reported as 25.1% (inactive). In the case of `O=C1C(=O)N(Cc2ccc(OC(F)(F)F)cc2)c2ccccc21`, the % ACh max response is reported as 60.5% (active). For `O=C1C(=O)N(Cc2ccccc2F)c2ccccc21`, the % ACh max response was 24.5% (active). For `O=C1C(=O)N(Cc2ccccc2F)c2c(Cl)ccc(Cl)c21`, the % ACh max response was 14.7% (inactive). For `O=C1C(=O)N(Cc2ccccc2C(F)(F)F)c2c(Cl)ccc(Cl)c21`, the % ACh max response was 16% (inactive).
